Experimental data as given in PubChem BioAssay (NCATS).
Records with an inconclusive call do not appear. A call without a number means that no potency is given here. Active and inactive are the calls of the source. The call rests on the fitted dose curve; in most records, active means well fitted inhibition curve with a large enough effect; inconclusive means small, poorly fitted or top-dose-only effect; inactive means no such curve, though single readings can be large or run the other way.

Test: Primary qHTS for small molecule stabilizers of the endoplasmic reticulum resident proteome: Secreted ER Calcium Modulated Protein (SERCaMP) assay (AID 1508630)
Conditions: SH-SY5Y GLuc-SERCaMP (Gaussia luciferase released on ER calcium loss) secretion, thapsigargin, luminescence; series mostly up to 38.4 µM
Excerpt: Assay Provider: Brandon K. Harvey Ph.D.
National Institute on Drug Abuse, National Institutes of Health, Baltimore, MD
Endoplasmic reticulum (ER) dysregulation is associated with human pathologies including neurodegenerative, cardiovascular, muscular, and diabetic conditions. Maintenance of ER calcium is critical for functions of the ER and its depletion can lead to loss of ER resident proteins, in a process termed exodosis. Therapeutic compounds capable of attenuating the redistribution of ER proteins under pathological conditions may slow or stop disease progression. To identify such compounds, we performed a quantitative high-throughput screen (qHTS) using the SERCaMP assay, which monitors secretion of ER resident proteins triggered by calcium depletion.
SERCaMP was initially developed as a reporter of ER calcium homeostasis using a Gaussia luciferase with a modified signal peptide and carboxy-terminus (GLuc-SERCaMP), modifications that confer secretion of the reporter in response to ER calcium depletion (Henderson et al., 2014). The assay was used to screen 9,501 compounds, including a collection of drugs approved by the FDA (US), EMA (EU), NHI (Japan), and HC (Canada) regulatory agencies (Huang et al., 2011). Since the SERCaMP reporter reflects the exodosis phenomenon (Trychta et al., 2018a), compounds identified in the screen have the potential to prevent exodosis by different mechanisms such as stabilizing ER calcium or augmenting ERS retrieval.
1. Henderson, M.J., Wires, E.S., Trychta, K.A., Richie, C.T., and Harvey, B.K. (2014). SERCaMP: a carboxy-terminal protein modification that enables monitoring of ER calcium homeostasis. Mol Biol Cell 25, 2828-2839.
2. Huang, R., Southall, N., Wang, Y., Yasgar, A., Shinn, P., Jadhav, A., Nguyen, D.T., and Austin, C.P. (2011). The NCGC pharmaceutical collection: a comprehensive resource of clinically approved drugs enabling repurposing and chemical genomics. Sci Transl Med 3, 80ps16.
3. Trychta, K.A., Back, S., Henderson, M.J., and Harvey, B.K. (2018a). KDEL Receptors Are Differentially Regulated to Maintain the ER Proteome under Calcium Deficiency. Cell Rep 25, 1829-1840 e1826.
SEQUENCE No. (1, 2, 3, etc.); […] (e.g., Cells, Incubation, Reagent, etc.); VALUE and DESCRIPTION.
1; Reagent; 5 uL; 1000 SH-SY5Y cells per wells
3; Compound; 23 nL; Control inhibitor / compound library
5; Reagent; 100 nM; Thapsigargin
7; Reagent; 1 uL; 0.5x coelenterazine
8; Detection; Luminescence; ViewLux imaging system
NOTES (numbers refer to sequence above)
1; SH-SY5Y human neuroblastoma cells stably expressing GLuc-SERCaMP (SH-SY5Y-GLuc-ASARTDL) cells were seeded in 1,536 well white tissue culture treated plates (Corning, Cat# 7464) in DMEM-high glucose-sodium pyruvate (ThermoFisher Scientific, Cat #10569) supplemented with 10% bovine growth serum (Hyclone), 10 U/ml penicillin (Gibco), 10 ug/ml streptomycin (Gibco), and 20 mM HEPES.
2; Assay plates were incubated for 5 hour at 37C in a humidified incubator containing 5% CO2.
3; qHTS libraries (23 nl, final concentrations of 1.53 uM, 7.67 uM, 38.3 uM) or controls (neutral control: DMSO, positive control: dantrolene) were added using a Kalypsis pin-tool Robotic System equipped with 1536 pinheads.
4; Cells were then incubated for 16 hours at 37C, 5% CO2.
5; Thapsigargin was added at 100 nM to deplete ER calcium stores.
6; Cells were incubated for 4 hour (37 °C, 5% CO2)
7; Gaussia luciferase in the medium was measured by adding 1 ul of 0.5x coelenterazine (final concentration 0.07x) prepared in Gaussia Luciferase Glow Assay Buffer (Pierce), without addition of the Cell Lysis Buffer Reagent.
8; Luminescence was measured using a ViewLux […] CCD imaging system (Perkin Elmer) equipped with clear filters. […] The same controls were also used for the calculation of the Z' factor, a measure of assay quality control, as previously described (Zhang et al., 1999). […]
Potency means the concentration at half of the fitted maximal effect.

SMILES	Potency
C[C@]12C=CC(=O)C=C1CC[C@@H]1[C@@H]2C(=O)C[C@@]2(C)[C@H]1CC[C@]2(O)C(=O)CO	inactive
CC(C)C[C@H](NC(=O)[C@H](CCc1ccccc1)NC(=O)CN1CCOCC1)C(=O)N[C@@H](Cc1ccccc1)C(=O)N[C@@H](CC(C)C)C(=O)[C@@]1(C)CO1	inactive
CNC1CCCN(c2c(F)cc3c(=O)c(C(=O)O)cn(C4CC4)c3c2OC)C1 (stereo not given)	inactive
COc1c(N2CCNC(C)C2)c(F)cc2c(=O)c(C(=O)O)cn(C3CC3)c12 (stereo not given)	20 µM (active)
CC(=O)CC(c1ccccc1)c1c(O)c2ccccc2oc1=O (stereo not given)	inactive
O=C(O)C1CCCN(CCC=C(c2ccccc2)c2ccccc2)C1 (stereo not given)	inactive
CCOC(=O)[C@H](CCc1ccccc1)N[C@H]1CCc2ccccc2N(CC(=O)O)C1=O	inactive
N[C@@H](Cc1ccc(O)c(O)c1)C(=O)O	inactive
COc1ccc(-c2ccc3cc(C(=O)O)ccc3c2)cc1C12CC3CC(CC(C3)C1)C2	inactive
CC1=CC(=O)c2ccccc2C1=O	inactive
C[C@@H]1CN(c2c(F)c(N)c3c(=O)c(C(=O)O)cn(C4CC4)c3c2F)C[C@H](C)N1	inactive
C[C@@H](NCCCc1cccc(C(F)(F)F)c1)c1cccc2ccccc12	inactive
NS(=O)(=O)c1cc2c(cc1Cl)NC(C(Cl)Cl)NS2(=O)=O (stereo not given)	inactive
COC(=O)Nc1nc2ccc(Sc3ccccc3)cc2[nH]1	inactive
OCc1ccc(-c2nn(Cc3ccccc3)c3ccccc23)o1	inactive
NC(=O)N1c2ccccc2CC(=O)c2ccccc21	inactive
CCOc1cc(N)c(Cl)cc1C(=O)NCC1CN(Cc2ccc(F)cc2)CCO1 (stereo not given)	inactive
CCCCc1oc2ccc(NS(C)(=O)=O)cc2c1C(=O)c1ccc(OCCCN(CCCC)CCCC)cc1	inactive
CN(CCOc1ccc(CC2SC(=O)NC2=O)cc1)c1ccccn1 (stereo not given)	inactive
CCOC(=O)c1ccc(OC(=O)CCCCCN=C(N)N)cc1	inactive

SMILES	Potency
CCOCC(O)COc1ccc(NC(=O)CC[S+](C)C)cc1 (stereo not given)	inactive
Cc1nnc(C(=O)NC(C)(C)c2nc(C(=O)NCc3ccc(F)cc3)c(O)c(=O)n2C)o1	inactive
Cc1ccc(S(=O)(=O)N[C@@H](Cc2ccccc2)C(=O)CCl)cc1	inactive
CN(C)CCc1c[nH]c2ccc(CS(=O)(=O)N3CCCC3)cc12	inactive
Cn1nnc2c(C(N)=O)ncn2c1=O	inactive
O=C(O)c1cccnc1	inactive
CC(C)(C#N)c1cc(Cn2cncn2)cc(C(C)(C)C#N)c1	inactive
Cc1noc(NS(=O)(=O)c2ccc(N)cc2)c1C	inactive
Cc1cccc(N(C)C(=S)Oc2ccc3ccccc3c2)c1	inactive
COc1cccc(N(C)C(=S)Oc2ccc3c(c2)CCCC3)n1	inactive
CN(Cc1cc(Br)cc(Br)c1N)C1CCCCC1	inactive
COC(=O)Nc1nc2ccc(S(=O)c3ccccc3)cc2[nH]1 (stereo not given)	inactive
CC[C@H](NC(C)C)[C@H](O)c1ccc(O)c2[nH]c(=O)ccc12	inactive
CCN(CC)CCn1c(=O)c(Cc2ccc(OC)cc2)nc2ccccc21	inactive
COc1cc2ncnc(Nc3cccc(Cl)c3)c2cc1OC	inactive
CCOC(=O)[C@H](CCc1ccccc1)N[C@H]1CS[C@H](c2cccs2)CN(CC(=O)O)C1=O	inactive
Cc1oc(=O)oc1CN1CCN(c2cc3c(cc2F)c(=O)c(C(=O)O)c2n3C(C)S2)CC1 (stereo not given)	inactive
Nc1[nH]c(=O)ncc1F	inactive
COc1ccc2c(c1)c(CC(=O)OCC(=O)O)c(C)n2C(=O)c1ccc(Cl)cc1	inactive
CCCOc1ccc(C(=O)OCCN(CC)CC)cc1N	inactive
